High-throughput results (PubChem BioAssay)
A selection: hits, their analogues and other compounds. The true share with any hit is near 17%.
ATXN2 expr inh = inhibitors of ATXN2 expression; HEK-293 ATXN2-luciferase reporter, luminescence, 24 h; Potency, µM (titrated, usually from 57 µM), without a hit: top-dose activity change, negative = inhibition, usual class: inhibitors; 360,000 tested, 0.72% active; note: % is set by controls: 0 for no effect and ±100 for the full control effect; nearly all actives have a fitted effect of over 55% in size
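ATXN2-luciferase reporter cells (luciferase flanked by upstream and downstream ATXN2 gene portions) were treated 24 h at 37 °C with compounds at up to 57 uM. SteadyGlo luminescence gave expression; GF-AFC fluorescence gave viability.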
HepG2 viability = counter-screen for TGF-b inhibitors: cytotoxicity in HepG2 cells; Potency, µM (titrated, usually from 46.1 µM), inactives show at the top dose activity change, negative = cytotoxicity, actives largely listed as cytotoxic; 410,000 tested, 0.76% active; HepG2 CAGA-GFP viability, ATP luminescence, 18 h
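HepG2 CAGA-GFP cells (1000/well, DMEM with 1% FBS) received compound, then TGF-beta at 500 pg/mL final, and were incubated 18 hours at 37 degrees C. Viability was read by CellTiter-Glo luminescence. Media-only wells were set as complete cell-killing and DMSO as no toxicity.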
DT40 TDP1 CPT = DT40-hTDP1 cell growth loss with CPT; chicken DT40 Tdp1-/-;hTDP1 cells + 20 nM CPT, ATP luminescence, 48 h; Potency, µM (series often up to 46.2 µM), inactives show top-dose activity change, negative = growth inhibition, usual class: inhibitors; 420,000 tested, 12% active; note: % is set by controls: 0 for no effect and ±100 for the full control effect; nearly all actives have a fitted effect of over 55% in size
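Chicken DT40 Tdp1-/- cells complemented with human TDP1, 400 cells/well, exposed to compounds plus 20 nM camptothecin for at least 48 h at 37 C; viability read as ATP content by CellTiter-Glo luminescence.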
TGFb SMAD3 inh = TGF-b pathway inhibition. AID 588855. Potency, µM (titrated, usually from 46.1 µM), for the others: at the highest dose activity, negative = inhibition, actives largely listed as inhibitors. HepG2 CAGA-GFP TGF-b/SMAD3 reporter, GFP fluorescence, 18 h; TGF-beta stimulated, 500 pg/mL final. 410,000 tested, 1.2% active; note: % is set by controls: 0 for no effect and ±100 for the full control effect; nearly all actives have a fitted effect of over 65% in size
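Per well, imaged GFP fluorescence of HEPG2 CAGA-GFP cells gives the signal; cells get compound, then TGF-beta (500 pg/mL final), 18 h at 37 degrees C; %Activity versus -TGF-beta and +DMSO controls.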
TDP1 cell noCPT = qHTS for Inhibitors of human tyrosyl-DNA phosphodiesterase 1 (TDP1): qHTS in cells in absence of CPT; DT40 Tdp1-/- hTDP1 cells, no CPT, ATP luminescence, 48 h; Potency, µM (highest dose often 46.2 µM), inactives show at the highest dose activity change, negative = growth inhibition, usual class: inhibitors; 420,000 tested, 15% active; note: % is set by controls: 0 for no effect and ±100 for the full control effect; nearly all actives have a fitted effect of over 55% in size
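DT40 Tdp1-/-;hTDP1 cells, no CPT (DMSO vehicle only), 400 cells/well; compounds pin-transferred; ≥48 hr, 37 °C; CellTiter-Glo 30 min RT dark, luminescence read.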
S2 tox = viability counter-screen for ATXN expression inhibitors; S2 cells (HEK-293 line with an ATXN2-luciferase reporter) viability, CellTiter-Fluor protease fluorescence, 24 h; Potency, µM (top dose mostly 56.7 µM), usual class: cytotoxic; 400,000 tested, 0.49% active; AID 651635; note: nearly all actives have a fitted effect of over 40% in size
* = called active by the depositor; [ ] = another dose, or the depositor's remark. Calls come from the whole dose curve; as a rule, active = well fitted curve in the direction sought with a large enough effect; inconclusive = small, poorly fitted or top-dose-only effect, or another doubt; inactive = no such curve, though single readings can be large; an effect the other way counts as inactive or inconclusive. Potency is the fitted concentration of half-maximal effect.

For Cc1noc(C)c1CCC(=O)N1CCOc2ccc(CN3CCN(c4ccccn4)CC3)cc2C1 the results were DT40 TDP1 CPT -2%[9.04 µM], TDP1 cell noCPT inconclusive and S2 tox inactive.
For Cn1c(NCCCN2CCOCC2)nc2c1c(=O)n(Cc1ccc(Cl)c(Cl)c1)c(=O)n2C the results were ATXN2 expr inh -17%, HepG2 viability -39%, DT40 TDP1 CPT inconclusive, TGFb SMAD3 inh 2%, TDP1 cell noCPT inconclusive and S2 tox inactive.
CC(C)Cc1ccc(C(C)C(N)=NCCc2ccccc2)cc1 (centres undefined) was read as ATXN2 expr inh inconclusive, HepG2 viability 18µM*, DT40 TDP1 CPT inconclusive, TGFb SMAD3 inh inconclusive, TDP1 cell noCPT 21µM* and S2 tox inconclusive.
For Nc1c(C(=O)NCc2cccs2)nnn1CC(=O)Nc1cccc(F)c1 the results were ATXN2 expr inh -2%, HepG2 viability 3%, DT40 TDP1 CPT 2%, TGFb SMAD3 inh 19%, TDP1 cell noCPT -7% and S2 tox inactive.
Nc1nc(Cl)nc2c1ncn2[C@H]1C[C@H](O)[C@@H](CO)O1 was read as ATXN2 expr inh inconclusive, HepG2 viability -42%, DT40 TDP1 CPT 0.18µM*, TGFb SMAD3 inh inconclusive, TDP1 cell noCPT 0.21µM* and S2 tox inactive.
`COc1ccc(C(=O)NNc2ncnc3c2cnn3-c2ccc(C)c(Cl)c2)cc1` gave ATXN2 expr inh 46%, HepG2 viability -1%, DT40 TDP1 CPT -15%, TGFb SMAD3 inh 17%, TDP1 cell noCPT 3% and S2 tox inactive.
For CCOc1cc(CNCc2ccc3c(c2)OCO3)ccc1OC the results were ATXN2 expr inh -7%, HepG2 viability 0%, DT40 TDP1 CPT -20%, TGFb SMAD3 inh 4%, TDP1 cell noCPT -21% and S2 tox inactive.
O=C(c1ccc(S(=O)(=O)NCc2ccco2)cc1)N1CCN(Cc2ccc3c(c2)OCO3)CC1 was read as ATXN2 expr inh -17%, HepG2 viability 7%, DT40 TDP1 CPT inconclusive, TGFb SMAD3 inh inconclusive, TDP1 cell noCPT 16µM* and S2 tox inactive.
For COc1cc(CNC(=O)c2sc3ncccc3c2-n2cccc2)cc(OC)c1OC the results were ATXN2 expr inh -25%, HepG2 viability 2%, DT40 TDP1 CPT 18µM*, TGFb SMAD3 inh -15%, TDP1 cell noCPT 10µM* and S2 tox inconclusive.
Screening CCOC(=O)c1cc2c(=O)n3ccccc3nc2n(Cc2ccco2)c1=NC(=O)c1ccc(C)c(C)c1 returned ATXN2 expr inh -1%, HepG2 viability 3%, DT40 TDP1 CPT -23%, TGFb SMAD3 inh 13% and TDP1 cell noCPT inconclusive.
For COc1ccc(CNC(=O)CCc2nnc3n(C)c(=O)c4sccc4n23)cc1 the results were ATXN2 expr inh -1%, HepG2 viability -22%, DT40 TDP1 CPT -1%, TGFb SMAD3 inh 7%, TDP1 cell noCPT -11% and S2 tox inactive.
Screening Fc1ccc(CNc2ncnc3onc(-c4ccc(F)cc4)c23)cc1 returned ATXN2 expr inh -2%, HepG2 viability -21%, DT40 TDP1 CPT 18µM*, TGFb SMAD3 inh -9%, TDP1 cell noCPT 23µM* and S2 tox inactive.
`Cc1nc(SC2CC(=O)N(c3cc(Cl)cc(Cl)c3)C2=O)nc2c1CCCC2` (centres undefined) gave ATXN2 expr inh -3%, HepG2 viability -7%, DT40 TDP1 CPT 21µM*, TGFb SMAD3 inh inconclusive, TDP1 cell noCPT inconclusive and S2 tox inactive.
O=C(CN1C(=O)/C(=C/c2ccc(Cl)cc2)SC1=S)NC1C=CS(=O)(=O)C1 (centres undefined) was read as HepG2 viability -7%, DT40 TDP1 CPT 6.5µM*, TGFb SMAD3 inh 1%, TDP1 cell noCPT 5.8µM* and S2 tox inconclusive.
`CN(c1ccccc1)S(=O)(=O)c1cccc(NC(=O)C2=NN(c3ccccc3)C(=O)CC2)c1` gave HepG2 viability -14%, DT40 TDP1 CPT inconclusive, TGFb SMAD3 inh inconclusive, TDP1 cell noCPT 13µM* and S2 tox inconclusive.
For O=C(COC(=O)c1ccccc1Nc1ccccc1)Nc1ccccc1 the results were ATXN2 expr inh -4%, HepG2 viability -2%, DT40 TDP1 CPT -1%, TGFb SMAD3 inh 1%, TDP1 cell noCPT 2% and S2 tox inactive.
O=C(Nc1ccncc1)c1ccc2ccccc2c1 was read as ATXN2 expr inh 14%, HepG2 viability -31%, DT40 TDP1 CPT inconclusive, TGFb SMAD3 inh 2% and TDP1 cell noCPT 13µM*.
For CCC(C(=O)Nc1ccccc1)n1nc(-c2cc(C)ccc2C)ccc1=O (centres undefined) the results were ATXN2 expr inh -8%, HepG2 viability -20%, DT40 TDP1 CPT inconclusive, TGFb SMAD3 inh inconclusive, TDP1 cell noCPT -29% and S2 tox inactive.
Screening CCn1c(-c2ccccc2)c(C(=O)CCl)c2ccccc21 returned HepG2 viability 9%, DT40 TDP1 CPT 3.7µM*, TGFb SMAD3 inh 3%, TDP1 cell noCPT 2.6µM* and S2 tox 4µM*.
CN(C)c1ccc(C(=O)OCC(=O)NC2CCCCCC2)cc1 was read as ATXN2 expr inh -6%, HepG2 viability 7%, DT40 TDP1 CPT -29%, TGFb SMAD3 inh -33%, TDP1 cell noCPT inconclusive and S2 tox inactive.
Cc1cc(C)cc(N(CC(=O)N2CCCC2)S(C)(=O)=O)c1 was read as ATXN2 expr inh 6%, HepG2 viability -7%, DT40 TDP1 CPT 10%, TGFb SMAD3 inh -2%, TDP1 cell noCPT -16% and S2 tox inactive.
`COc1ccc(-c2cn3cccnc3n2)cc1NC(=O)c1ccccc1C(F)(F)F` gave HepG2 viability -19%, DT40 TDP1 CPT -25%, TGFb SMAD3 inh -5% and TDP1 cell noCPT -13%.
CCNc1nc(NCc2ccco2)c2ccccc2n1 was read as HepG2 viability -8%, DT40 TDP1 CPT 11µM*, TGFb SMAD3 inh inconclusive and TDP1 cell noCPT 11µM*.
